Test results: PubChem BioAssay
The source made the active and inactive calls. Unless noted, how the calls were made is not given here.

Columns and labels:
[1] = test system: Wnt5a (protein binding on small-molecule microarray); assay: small molecules binding Wnt5a protein – biophysical, small-molecule microarray, 635/667 nm fluorescence, primary screen (AID 1142); details: 635 nm fluorescence, higher = more signal;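 further: fluorescence read at 667 nm with signal to noise per printed feature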
[2] = ATP-based viability of Huh7 replicon cells – cell-based, CellTiter-Glo luminescence, basal, 48 h, cytotoxicity control for HCV replication inhibitor project, primary screen (AID 1143); details: higher = more signal, called active from +8 up or from −8 down;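 further: Huh7 hepatoma cells carrying a hepatitis C replication reporter with no stimulus; test concentration not given here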
[3] = Pseudomonas biofilm growth suppression – PAO1 strain, BacTiter-Glo luminescence, LB-PBS, primary screen (AID 1144); details: P. aeruginosa PAO1 biofilm, 12 h, higher = more signal
[4] = basal CRE-LacZ reporter activity in PC12 – cell-based, unstimulated, primary screen (AID 1145); details: no forskolin, luminescence, 4.5 h, higher = more signal, called active from +8 up or from −8 down
[5] = forskolin-driven CRE-LacZ activity in PC12 – cell-based, CRE-LacZ reporter, forskolin-stimulated, primary screen (AID 1146); details: luminescence, 4.5 h, higher = more signal, called active from +8 up or from −8 down;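 further: PC12 cells with 6xCRE LacZ reporter stimulated by forskolin 10 µM; beta-galactosidase reporter signal reflecting CREB driven transcription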
[6] = target: Streptavidin (Streptomyces avidinii) (UniProt P22629); assay: compounds binding control protein streptavidin – biophysical, small-molecule microarray, 635/667 nm fluorescence, artefact control for SMM compound annotation, primary screen (AID 1147); details: higher = more signal;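 further: signal reflects streptavidin binding to arrayed compounds as a control protein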
Sequence of Streptavidin (Streptomyces avidinii) (P22629 whole entry, looked up): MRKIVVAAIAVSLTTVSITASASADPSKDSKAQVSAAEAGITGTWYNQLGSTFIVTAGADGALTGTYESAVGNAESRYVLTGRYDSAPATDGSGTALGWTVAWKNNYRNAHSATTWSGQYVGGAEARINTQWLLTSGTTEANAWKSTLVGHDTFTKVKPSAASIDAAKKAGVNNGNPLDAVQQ

[7] = probe aInhba binding on compound microarray – biochemical, small-molecule microarray, 635/667 nm fluorescence, primary screen (AID 1148); details: higher = more signal;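 further: score merges 667nm spot fluorescence with signal-to-noise for antibody binding to printed compounds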
Torsin-1A (Homo sapiens) [8] = target: Torsin-1A (Homo sapiens) (UniProt O14656); assay: TOR1A wild-type binding on microarray – cell lysate, small-molecule microarray, lysate, 635/667 nm, primary screen (AID 1149); details: COS7 hTOR1A-WT lysate, 635 nm fluorescence, higher = more signal
Sequence of Torsin-1A (Homo sapiens) (O14656 whole entry, looked up): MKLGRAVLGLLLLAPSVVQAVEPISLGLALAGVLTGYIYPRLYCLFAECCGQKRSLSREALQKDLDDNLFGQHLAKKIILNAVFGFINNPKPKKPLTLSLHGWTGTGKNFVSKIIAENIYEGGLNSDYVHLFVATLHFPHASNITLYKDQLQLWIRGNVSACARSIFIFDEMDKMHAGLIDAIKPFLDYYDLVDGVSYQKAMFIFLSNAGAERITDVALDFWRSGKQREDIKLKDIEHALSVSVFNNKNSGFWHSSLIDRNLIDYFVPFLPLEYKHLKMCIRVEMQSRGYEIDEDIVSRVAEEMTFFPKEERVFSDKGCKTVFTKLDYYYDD

Torsin-1A (Homo sapiens) [9] = target: Torsin-1A (Homo sapiens) (UniProt O14656); assay: torsin A mutant lysate binding on microarrays – cell lysate, small-molecule microarray, COS7 lysate, 635/667 nm fluorescence, primary screen (AID 1150); details: COS7 hTOR1A mutant lysate, 635 nm fluorescence, higher = more signal;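 further: score pools 667 nm emission and signal to noise measuring lysate protein binding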
[10] = test system: Sonic hedgehog protein (Shh); assay: Sonic hedgehog microarray binding compounds – biochemical, small-molecule microarray, 635/667 nm fluorescence, primary screen (AID 1151); details: 635 nm fluorescence, higher = more signal;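 further: Shh protein binding to compounds spotted on small-molecule microarray slides; score combines spot fluorescence intensity with signal-to-noise across triplicate slides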
[11] = optical density shifts of acrAB sulA E. coli – strain DRC41, OD650, 48 h, E. coli filamentation inducer project, primary screen (AID 1152); details: higher = more signal, called active from +8 up or from −8 down;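 further: E. coli MC1000 strain DRC41 lacking acrAB efflux pump and sulA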
[12] = probe aLefty1 binding on compound microarray – biochemical, small-molecule microarray, 635/667 nm fluorescence, primary screen (AID 1153); details: higher = more signal;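 further: score merges spot fluorescence with signal-to-noise ratio from the scanned slide images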
[13] = plasmodial surface anion channel blockers, osmotic lysis – cell-based, P. falciparum Indochina, OD700, 1 h, primary screen (AID 1154); details: P. falciparum Indochina infected RBC osmotic lysis, higher = more signal, called active from +8 up or from −8 down
[14] = plasmodial surface anion channel blockers, osmotic lysis – cell-based, P. falciparum Indochina, OD700, 2 h, primary screen (AID 1155);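 further: lysis reports solute entry through the parasite surface anion channel PSAC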; details: P. falciparum Indochina infected erythrocytes, higher = more signal, called active from +8 up or from −8 down
[15] = changes in parasitized red cell lysis, either direction – P. falciparum Indochina, OD700, 3 h, PSAC antagonist project, primary screen (AID 1156); details: P. falciparum-infected erythrocytes, osmotic lysis, higher = more signal, called active from +8 up or from −8 down
[16] = plasmodial surface anion channel blockers, osmotic lysis – cell-based, P. falciparum Indochina, OD700, 18 h, primary screen (AID 1157); details: P. falciparum Indochina infected erythrocytes, osmotic lysis OD700, 18 h; higher = more signal, called active from +8 up or from −8 down
[17] = S6 kinase pathway phospho-S6 level changes – cell-based, A549, cytoblot, luminescence, serum-stimulated, primary screen (AID 1158); details: 5 h, higher = more signal;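 further: serum-stimulated A549 lung adenocarcinoma cells; signal is phosphorylated S6 detected by cytoblot immunostaining with HRP secondary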
[18] = target: NADPH oxidase 2 (Homo sapiens) (UniProt P04839); assay: compounds shifting NOX2 Amplex Red fluorescence – cell-based, HEK293-NOX2, PMA-stimulated, NOX inhibitor project, primary screen (AID 1159); details: 45 min, higher = more signal, called active from +8 up or from −8 down; further: test concentration not given here
Sequence of NADPH oxidase 2 (Homo sapiens) (P04839 whole entry, looked up): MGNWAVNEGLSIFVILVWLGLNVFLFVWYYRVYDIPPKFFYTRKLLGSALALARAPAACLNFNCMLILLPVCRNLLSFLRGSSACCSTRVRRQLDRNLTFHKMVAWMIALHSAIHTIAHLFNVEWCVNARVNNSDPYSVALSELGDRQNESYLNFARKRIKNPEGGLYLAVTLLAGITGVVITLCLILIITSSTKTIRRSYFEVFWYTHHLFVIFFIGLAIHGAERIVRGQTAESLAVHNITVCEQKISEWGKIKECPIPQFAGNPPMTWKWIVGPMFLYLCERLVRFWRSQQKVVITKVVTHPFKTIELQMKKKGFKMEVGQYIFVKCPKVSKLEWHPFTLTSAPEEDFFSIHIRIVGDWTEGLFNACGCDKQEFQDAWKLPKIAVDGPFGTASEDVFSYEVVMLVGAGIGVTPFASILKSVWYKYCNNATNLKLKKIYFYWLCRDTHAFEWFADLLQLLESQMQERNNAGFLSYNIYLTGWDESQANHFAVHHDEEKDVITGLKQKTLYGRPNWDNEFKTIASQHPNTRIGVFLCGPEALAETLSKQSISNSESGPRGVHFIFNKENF

[19] = target: NADPH oxidase 4 (Homo sapiens) (UniProt Q9NPH5); assay: compounds shifting NOX4 Amplex Red fluorescence – cell-based, HEK293-NOX4, tetracycline-induced, NOX inhibitor project, primary screen (AID 1160); details: HEK293-NOX4, Amplex Red H2O2 fluorescence, 45 min; higher = more signal, called active from +8 up or from −8 down
Sequence of NADPH oxidase 4 (Homo sapiens) (Q9NPH5 whole entry, looked up): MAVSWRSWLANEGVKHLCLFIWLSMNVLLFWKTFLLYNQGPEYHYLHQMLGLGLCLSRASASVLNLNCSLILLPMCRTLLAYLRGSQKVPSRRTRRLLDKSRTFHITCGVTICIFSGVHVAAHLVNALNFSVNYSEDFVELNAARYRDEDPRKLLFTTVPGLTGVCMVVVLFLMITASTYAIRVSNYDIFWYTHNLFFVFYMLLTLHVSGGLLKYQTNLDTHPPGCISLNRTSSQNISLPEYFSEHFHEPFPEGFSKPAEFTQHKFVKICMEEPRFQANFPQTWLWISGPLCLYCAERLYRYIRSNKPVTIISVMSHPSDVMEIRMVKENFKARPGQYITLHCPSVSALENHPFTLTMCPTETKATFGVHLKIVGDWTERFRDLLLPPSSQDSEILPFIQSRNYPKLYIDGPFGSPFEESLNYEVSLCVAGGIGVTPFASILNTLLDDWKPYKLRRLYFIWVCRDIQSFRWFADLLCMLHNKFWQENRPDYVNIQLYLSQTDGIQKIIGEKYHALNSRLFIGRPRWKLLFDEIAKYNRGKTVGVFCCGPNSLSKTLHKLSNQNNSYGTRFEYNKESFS

[20] = target: NADPH oxidase 5 (Homo sapiens) (UniProt Q96PH1); assay: compounds shifting NOX5 Amplex Red fluorescence – cell-based, HEK293-NOX5, NOX inhibitor project, primary screen (AID 1161); details: HEK293-NOX5, ionomycin, 45 min, higher = more signal
Sequence of NADPH oxidase 5 (Homo sapiens) (Q96PH1 whole entry, looked up): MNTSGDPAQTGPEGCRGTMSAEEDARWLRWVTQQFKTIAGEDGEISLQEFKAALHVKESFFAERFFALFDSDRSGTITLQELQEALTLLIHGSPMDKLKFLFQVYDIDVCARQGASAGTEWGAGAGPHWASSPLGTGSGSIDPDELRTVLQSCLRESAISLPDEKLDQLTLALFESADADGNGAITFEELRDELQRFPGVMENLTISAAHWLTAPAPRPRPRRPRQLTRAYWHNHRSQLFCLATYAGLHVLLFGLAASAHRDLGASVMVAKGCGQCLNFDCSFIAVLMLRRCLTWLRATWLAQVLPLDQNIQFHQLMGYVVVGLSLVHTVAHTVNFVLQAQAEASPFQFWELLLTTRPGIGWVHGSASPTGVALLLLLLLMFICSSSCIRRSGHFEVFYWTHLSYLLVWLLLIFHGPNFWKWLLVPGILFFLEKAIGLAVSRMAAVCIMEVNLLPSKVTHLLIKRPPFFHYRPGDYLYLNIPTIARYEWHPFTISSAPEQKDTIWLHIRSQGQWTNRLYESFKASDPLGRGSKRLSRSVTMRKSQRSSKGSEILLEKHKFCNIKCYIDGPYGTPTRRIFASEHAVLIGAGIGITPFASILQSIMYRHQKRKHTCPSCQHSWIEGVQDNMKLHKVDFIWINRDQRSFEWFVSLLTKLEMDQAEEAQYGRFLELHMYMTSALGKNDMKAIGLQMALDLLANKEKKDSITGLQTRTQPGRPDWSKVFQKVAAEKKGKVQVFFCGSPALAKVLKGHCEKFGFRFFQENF

Compound	composite z-score [1]	z-score [2]	z-score [3]	z-score [4]	z-score [5]	composite z-score [6]	composite z-score [7]	composite z-score (Torsin-1A (Homo sapiens) [8])	composite z-score (Torsin-1A (Homo sapiens) [9])	composite z-score [10]	z-score [11]	composite z-score [12]	z-score [13]	z-score [14]	z-score [15]	z-score [16]	z-score [17]	z-score [18]	z-score [19]	z-score [20]
C=CC[C@]1(C(N)=O)COC(c2ccc(OCCCO)cc2)=N1	0.469	-1.33 (inactive)	-0.151 (inactive)	0.0359 (inactive)	0.127 (inactive)	-0.266	0.027	1	1.18	0.395	1.3 (inactive)	0.269	3.06 (inactive)	0.167 (inactive)	0.111 (inactive)	0.322 (inactive)	0.537	-2.3 (inactive)	0.13 (inactive)	-0.131
C#CCN1[C@H](/C=C/C2CC2)[C@H](Cc2ccccc2)OC(=O)[C@@H]1Cc1ccccc1	-0.18	-3.28 (inactive)	0.854 (inactive)	1.04 (inactive)	1.29 (inactive)	-0.929	-0.0675	0.349	0.429	1.12	-0.625 (inactive)	-0.306	0.128 (inactive)	0.224 (inactive)	-0.491 (inactive)	-0.16 (inactive)	0.0807	-0.263 (inactive)	-0.367 (inactive)	-1.98
COC(=O)[C@@]1(Cc2ccc(F)cc2)[C@H]2c3cc(C(=O)N(C)C)n(Cc4cc(C)n(C)n4)c3C[C@H]2CN1C(=O)c1ccccc1	0.692	-0.617 (inactive)	-0.0119 (inactive)	0.779 (inactive)	0.455 (inactive)	0.678	0.302	0.149	0.0322	0.303	-1.48 (inactive)	0.0576	0.797 (inactive)	0.364 (inactive)	0.0419 (inactive)	0.495 (inactive)	-0.438	0.743 (inactive)	-0.354 (inactive)	-0.329
C=C(C(=O)CC[C@H](OC(C)=O)c1ccccc1OCCO)C(C)C	-0.138	-8.56 (active)	-0.679 (inactive)	9.01 (active)	-0.422 (inactive)	-0.455	-0.188	0.229	-0.752	2.19	0.0974 (inactive)	-0.147	2.27 (inactive)	2.54 (inactive)	-4.78 (inactive)	-0.431 (inactive)	0.66	-5.71 (inactive)	-2.22 (inactive)	-3.36
COc1ccc(-c2cc3c(c(Cc4ccccc4)n2)[Si](C(C)C)(C(C)C)OC3)cn1	-0.153	-1.03 (inactive)	0.2 (inactive)	-0.141 (inactive)	0.877 (inactive)	-0.32	-0.215	-0.0113	-0.729	-0.093	-1.28 (inactive)	-0.0099	2.28 (inactive)	0.139 (inactive)	-0.709 (inactive)	0.408 (inactive)	0.0758	-1.62 (inactive)	-0.121 (inactive)	-2.02
COc1ccc([Si](C)(C)[C@H]2[C@H](CCn3cc([C@H](O)c4ccccc4)nn3)O[C@@]3(C(=O)N(C)c4ccccc43)[C@@H]2C)cc1	-0.319	-3.31 (inactive)	-0.573 (inactive)	2.69 (inactive)	-1.28 (inactive)	-0.814	-0.0221	-0.71	-0.193	1.36	0.294 (inactive)	0.573	5.08 (inactive)	1.5 (inactive)	0.56 (inactive)	0.866 (inactive)	0.334	-0.0243 (inactive)	0.0296 (inactive)	-1.24
O=C1O[C@@H](c2ccccc2)[C@@H](c2ccccc2)N2[C@@H](c3ccccc3OCCO)[C@]3(C(=O)Nc4ccccc43)[C@@H](C(=O)O)[C@H]12	0.205	-0.99 (inactive)	-0.0695 (inactive)	0.568 (inactive)	2.62 (inactive)	1.38	-0.103	0.332	1.14	0.0546	-0.749 (inactive)	-0.518	0.749 (inactive)	0.745 (inactive)	-1.6 (inactive)	0.761 (inactive)	0.128	2.66 (inactive)	0.516 (inactive)	1.24
O=C1O[C@H](c2ccccc2)[C@H](c2ccccc2)N2[C@H]1[C@@H](C(=O)NC[C@H](O)c1ccccc1)[C@]1(C(=O)Nc3ccc(C#CC4=CCCCC4)cc31)[C@H]2c1ccccc1OCCO	0.401	-6.13 (inactive)	-0.297 (inactive)	-0.0784 (inactive)	-0.0119 (inactive)	0.787	0.0659	0.0585	0.223	0.134	-0.161 (inactive)	0.199	1.84 (inactive)	2.06 (inactive)	-0.932 (inactive)	2.06 (inactive)	0.233	1.42 (inactive)	1.04 (inactive)	1.83
CN(C)CCCCNC(=O)[C@@H]1C[C@@H]2C(=O)N[C@@H](CCCCN)C(=O)N2[C@@H]1c1ccc(O)cc1	0.0291	-0.151 (inactive)	-0.0779 (inactive)	0.281 (inactive)	-0.773 (inactive)	0.98	-0.0403	0.584	0.435	1.23	0.928 (inactive)	0.129	1.93 (inactive)	1.43 (inactive)	-0.079 (inactive)	1.16 (inactive)	0.297	1.42 (inactive)	1.28 (inactive)	0.81
